IDE cell activ = activators of human insulin-degrading enzyme in cells | P14735 | AID 493087 | HEK cells, FAbeta-B cleavage, fluorescence polarization; 0% vehicle, 100% cell-free pure enzyme wells | 340,000 tested, 0.073% active | activation, % at 5.96 µM;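 active means activation above the mean of all tested compounds plus 3 SD, set per screening campaign, cut at about 17% in these data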
CHT block = human CHT choline transport inhibition; Q9GZV3; CHT-expressing cells, membrane potential dye, choline response; stronger effect = lower value; B-score at 10 µM; 310,000 tested, 0.86% active; AID 488975;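 active means B-score over 3 SD under the library average, and starting fluorescence ratio not unusually high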;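 further: choline stimulus applied at its EC90 after an EC20 pre-addition; B-score computed on integrated fluorescence ratio after choline addition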
Target sequence (Q9GZV3 whole entry, looked up): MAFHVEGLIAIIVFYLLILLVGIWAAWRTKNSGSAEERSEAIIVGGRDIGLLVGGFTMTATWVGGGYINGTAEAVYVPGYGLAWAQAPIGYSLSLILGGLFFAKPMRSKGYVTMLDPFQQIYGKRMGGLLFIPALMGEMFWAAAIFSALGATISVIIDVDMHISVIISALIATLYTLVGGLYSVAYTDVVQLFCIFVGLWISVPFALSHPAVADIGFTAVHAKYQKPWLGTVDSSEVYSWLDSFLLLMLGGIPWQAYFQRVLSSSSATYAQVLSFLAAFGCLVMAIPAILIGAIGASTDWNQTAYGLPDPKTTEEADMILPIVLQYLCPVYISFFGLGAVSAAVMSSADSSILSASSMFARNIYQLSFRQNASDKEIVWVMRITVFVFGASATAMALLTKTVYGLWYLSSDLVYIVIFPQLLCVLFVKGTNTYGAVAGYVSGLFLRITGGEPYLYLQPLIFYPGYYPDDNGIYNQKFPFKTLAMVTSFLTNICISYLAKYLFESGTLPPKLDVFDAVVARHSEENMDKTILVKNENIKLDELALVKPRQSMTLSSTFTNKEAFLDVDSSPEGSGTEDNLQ
CHT PAM = allosterically activates the human high affinity choline transporter. Q9GZV3. B-score at 10 µM. 310,000 tested, 0.49% active. CHT-expressing cells, membrane potential dye, choline EC20; stronger effect = higher value; LV-AA mutant CHT in HEK293 cells;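 active means initial fluorescence not abnormally high and integrated response B-score, plate-corrected, over 3 SD above library mean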
IDE inh = inhibitors of human insulin-degrading enzyme in cells. inhibition, % at 5.59 µM. HEK cells, FAbetaB cleavage, fluorescence polarization. 320,000 tested, 0.41% active. AID 434962. P14735;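 active means percent inhibition above the average of all tested compounds plus 3 SD, set per screening campaign, cut at about 16% in these data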;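 further: IDE supplied by intact live HEK cells; FP after avidin binding of uncleaved biotin substrate so inhibition keeps polarization high; 0% = DMSO wells and 100% = 60 µM reference IDE inhibitor Ii1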
ANO1 block = inhibitors of mouse TMEM16A calcium-activated chloride channel; AID 588511; Q8BHY3; 310,000 tested, 1.2% active; HEK293 TMEM16A/YFP iodide influx fluorescence, ionomycin; normalized B-score (activity score, 25-100; higher = stronger inhibition) at 10 µM;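 active means ratio plate-corrected score three or more library SD toward inhibition, starting fluorescence score within five deviations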;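 further: score derived from kinetic fluorescence span divided by baseline fluorescence per well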
TMEM16A act = mouse TMEM16A channel activation, primary screen. B-score at 10 µM. 340,000 tested, 0.3% active. HEK293 TMEM16A/YFP-H148Q/I152L, iodide quench fluorescence; stronger effect = lower value. Q8BHY3. AID 623877;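 active means fluorescence-ratio B-score plate-corrected deviation score at least 3 library SD below zero, with starting fluorescence score within 5 deviations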;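 further: channel opened by trigger with iodide after compound preincubation; score built on the fluorescence ratio of max minus min over baseline; more negative score means more quench and so TMEM16A activation or potentiation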
CHT activ conf = confirmation of human choline transporter (CHT) activators; activation, % at 10 µM; shares compounds with CHT PAM; CHT-expressing cells, membrane potential dye fluorescence (FDSS); % of choline EC20–EC90 response window; HEK293 expressing CHT LV-AA mutant; choline added at its EC20; AID 504833; 2,500 tested, 91% active;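 active means primary screen active, with duplicate mean activation above negative control mean plus 3 SD, cut at about 11% in these data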
HEK293 MP dye = activity in parental HEK293 cells lacking CHT; membrane potential dye fluorescence (FDSS); measured after EC20 choline addition; ratio readout change at 10 µM, hits read low; shares compounds with CHT PAM; AID 623908; 2,500 tested, 62% active;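 active means duplicate-averaged ratio beyond 3 SD from buffer wells, up or down, though filed actives are nearly all decreases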
* marks the source's active call; other numbers are inactive results; i = inactive; . = not tested or not shown. Only some compounds are listed: those with a hit (about 2.7% of all), similar ones and a draw of the others.

SMILES | IDE cell activ | CHT block | CHT PAM | IDE inh | ANO1 block | TMEM16A act | CHT activ conf | HEK293 MP dye
Cn1c(=O)c(=O)n(C)c2cc(N3CCOCC3)c(NS(=O)(=O)c3ccc(F)c(Cl)c3)cc21 | 3 | i | 6.6* | 1 | i | i | 49* | -51*
CCC(C)N1CCC2(CC1)N=c1c(c3c4c5c(C)c(O)c3c(O)c1=NC(=O)C(C)=CC=C[C@H](C)[C@H](O)[C@@H](C)[C@@H](O)[C@@H](C)[C@H](OC(C)=O)[C@H](C)[C@@H](OC)C=CO[C@@](C)(O5)C4=O)N2 (some centres undefined) | 10 | i | i | -10 | i | i | 22* | -42*
N=c1n(CCN2CCCC2)c2ccccc2n1CC(O)c1ccco1 (centres undefined) | 4 | i | i | 0 | i | i | 38* | -25*
COc1ccc(C(=O)NCCCNC(=O)c2ccccn2)cc1Br | 1 | i | i | -3 | i | i | . | .
CCN1C[C@@H]2[C@@H]3C(=O)N(Cc4ccccc4)C(=O)[C@@H]3[C@](C)(C1=O)N2C(=O)c1ccc(C)cc1 | 4 | . | . | . | . | i | . | .
Cc1ccc(C(NC(=O)c2cccc(S(=O)(=O)N3CCN(C)CC3)c2)c2ccccc2)cc1 (centres undefined) | 2 | . | . | -2 | . | i | . | .
CCc1cc2cc(C)ccc2nc1SCC(=O)NC1CCCC1 | -3 | i | i | 3 | i | i | . | .
Cc1ccc(NCC(=O)c2ccc([N+](=O)[O-])cc2)cc1 | -1 | i | 6.4* | -2 | i | i | 11* | -23*
COCCCNC(=O)/C(C#N)=C/c1c(N2CCN(C)CC2)nc2ccccn2c1=O | 3 | i | i | 5 | i | i | 48* | -42*
O=C(COC(=O)c1c[nH]c2ccccc12)Nc1cccc(F)c1 | 1 | . | . | -3 | . | i | . | .
CCN(CC)CCCNC(=O)c1cc2c(=O)n(C)c3ccccc3c2n1C | -3 | i | 6.7* | 9 | i | i | 49* | -23*
Cc1cc(N2CCN(C3CCCCC3)CC2)n2nc(C)nc2n1 | 1 | i | 8.9* | 3 | i | i | 56* | -56*
O=S(=O)(O)c1cccc(N=Nc2c(O)ccc3ccccc23)c1 | 9 | i | i | -3 | i | i | 33* | -39*
Nc1nonc1C(=O)N/N=C/c1cc2c(cc1[N+](=O)[O-])OCO2 | 2 | i | i | 0 | i | i | . | .
CCCCn1c(N)c(N(CCOC)C(=O)c2ccc3c(c2)C(=O)N(c2cc(C)ccc2C)C3=O)c(=O)[nH]c1=O | 5 | i | i | 1 | i | i | . | .
CCCC[C@H]1COCCS(=O)(=O)N1Cc1cccc([N+](=O)[O-])c1 | 6 | i | 6.5* | 6 | i | i | 13* | i
CCC1CCCCN1CCNS(=O)(=O)c1ccc2c(c1)oc(=O)n2C (centres undefined) | 1 | i | i | 2 | i | i | 35* | -25*
COc1cc(OC)c(-c2nc(-c3ccncc3)no2)cc1OC | 4 | i | i | 1 | i | i | 45* | -43*
O=C(NC1CCCCCCC1)c1cc(-c2ccccn2)nc2ccccc12 | 0 | i | 6.8* | 1 | i | i | 10* | i
O=C(c1nn(Cc2ccccc2)c(=O)c2ccccc12)N1CCN(c2ccccn2)CC1 | -1 | i | 7.6* | 3 | i | i | 26* | i
C=CCSc1nnc(-c2ccccc2N=Cc2c(C)[nH]n(-c3ccccc3)c2=O)c(=O)[nH]1 | 9 | i | i | -4 | i | i | . | .
Cc1cccc(N2CCN(C(=O)c3cc(COc4ccc(F)c(F)c4)on3)CC2)n1 | -1 | i | i | 0 | i | i | . | .
COc1ccc([C@H]2/C=C\CN(C(=O)CC(C)(C)C)[C@@H](C)C(=O)N2Cc2ccc(F)cc2)cc1 | -1 | i | 9* | -1 | i | i | 25* | i
COc1ccccc1NC(=O)c1ccc2c(c1)N(CC#N)C(=O)C(C)(C)O2 | 0 | i | i | 10 | i | i | . | .
N/C(=N\OC(=O)c1ccncc1)c1cccc([N+](=O)[O-])c1 | 6 | i | 7.3* | -3 | i | i | 37* | -46*
SMILES | IDE cell activ | CHT block | CHT PAM | IDE inh | ANO1 block | TMEM16A act | CHT activ conf | HEK293 MP dye
COc1ccccc1CNC(=O)CN1C(=O)NC(Cc2ccccc2)(c2ccccc2)C1=O (centres undefined) | 6 | . | . | 4 | . | i | . | .
O=C(c1ccccc1F)N(Cc1ccc2c(c1)OCO2)Cc1cc2cc3c(cc2n2nnnc12)OCO3 | 0 | i | i | 1 | i | i | 15* | i
CCOC(=O)CN1C(=O)CC(c2ccc([N+](=O)[O-])cc2)C1=O (centres undefined) | 1 | i | i | -4 | i | i | . | .
CC(C)N(C(=O)Cn1cc(S(=O)(=O)CC(=O)Nc2ccccc2)c2ccccc21)C(C)C | 3 | i | i | 7 | i | i | . | .
CC1CCCc2sc3ncn(N)c(=N)c3c21 (centres undefined) | 4 | i | 7.1* | 4 | i | i | 52* | -50*
O=[N+]([O-])c1ccc(O)c(Nc2c([N+](=O)[O-])ccc3nonc23)c1 | -2 | i | i | 4 | i | i | . | .
CCc1cc(CNC(=O)c2ccc(OC3CCN(CCc4ccccc4)CC3)cc2)on1 | 5 | i | 6.5* | -1 | i | i | -4 | -25*
COc1ccc(CN2C(=O)c3cccnc3C2=O)cc1S(=O)(=O)N1CCOc2ccccc21 | 0 | i | i | 0 | i | i | . | .
COc1ccc2nc(Nc3nc(CSc4nc5ccccc5[nH]4)cc(=O)[nH]3)nc(C)c2c1 | -15 | i | i | 5 | i | i | . | .
Cc1cc(N2CCOCC2)nc2ccccc12 | -2 | i | 6.5* | 7 | i | i | 45* | -51*
O=C(Nc1cccc(F)c1)C1CCCN(S(=O)(=O)c2cccc3cccnc23)C1 (centres undefined) | -3 | i | i | 8 | i | i | . | .
C[C@@H](N)C(=O)NC[C@H]1CC[C@H](C(=O)N[C@@H](Cc2ccccc2)C(=O)O)CC1 | 4 | i | i | . | i | i | . | .
Cc1c(C(c2cccc([N+](=O)[O-])c2O)c2c(C)n(C)n(-c3ccccc3)c2=O)c(=O)n(-c2ccccc2)n1C | 0 | i | i | 0 | i | i | . | .
Cc1csc(NC(=O)C(C)N2C(=O)c3ccccc3S2(=O)=O)n1 (centres undefined) | 2 | i | i | 7 | i | i | 11* | i
COCC1CCN(Cc2cn[nH]c2-c2ccc(OC)cc2F)C1 (centres undefined) | 1 | i | i | 1 | i | i | 21* | i
